# Reference: PubChem BioAssay (NCI)
# About 79,000 compounds went through this panel and 15% of them were active in at least one assay; those are over-represented in the sample as a whole. The source made the active and inactive calls. No stated cut-off is given here; in the data, active means growth inhibition above about 70%; inactive means the rest.
# Test: NCI Yeast Anticancer Drug Screen. Data for the mec2-1 strain (AID 157)
# Settings: S. cerevisiae mec2-1 strain, at 5.0 µM (retest, dose inferred, filed as 0.5), stronger effect = higher value
# Procedure, shortened: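 Growth inhibition is read against vehicle-treated controls after compound exposure of the mec2-1 yeast strain, which is defective in DNA damage repair or cell cycle control.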
row,Structure (SMILES),growth inhibition
1,C=CC(=O)N1C/C(=C\c2ccc(F)cc2)C(=O)/C(=C/c2ccc(F)cc2)C1,14% (inactive)
2,CCOc1ccc2c(c1)n([O-])c1ccccc1[n+]2=O,12% (inactive)
3,O=C(/C(Cl)=N/O)c1ccccc1,47% (inactive)
4,O=C(NC1CCN(Cc2ccccc2)CC1)c1ccc(I)cc1,46% (inactive)
5,O=C1c2ccccc2CCC1C(O)(C(F)(F)F)C(F)(F)F (stereo not given),16% (inactive)
6,O=C(C(=O)n1ncc(Cl)c(Cl)c1=O)n1ncc(Cl)c(Cl)c1=O,-5% (inactive)
7,OC1OCC(OCc2ccccc2)C(OCc2ccccc2)C1OCc1ccccc1 (stereo not given),-25% (inactive)
8,CN1CCC(OC(=O)c2ccc3ncccc3c2)CC1,-2% (inactive)
9,CCC(c1ccc(O)cc1)C(CC)c1ccc(OCC(N)=O)cc1 (stereo not given),0% (inactive)
10,CCCCCCCC(=O)O[C@H]1[C@H]2[C@@H](CC1(C)C)C(=O)[C@]13O[C@H]1C(=O)[C@]1(CO1)[C@]23C,47% (inactive)
11,CN1CCCN(C)C1c1cc([N+](=O)[O-])ccc1O,3% (inactive)
12,CCOC(=O)C[n+]1c(C)sc2ccccc21,-3% (inactive)
13,O=C(O)C(CCc1cccc2ccccc12)c1ccccc1 (stereo not given),2% (inactive)
14,O=C1C(Cl)=C(Cl)C(=O)C2CC=CCC12 (stereo not given),92% (active)
15,Nc1n[nH]c(=O)c2cccnc12,2% (inactive)
16,OC(CBr)c1cc(-c2ccccc2)nc2ccccc12 (stereo not given),-2% (inactive)
17,O=C(O)CCCc1ccc2c(c1)CC1(C2)Cc2ccc(CCCC(=O)O)cc2C1,21% (inactive)
18,CC1=Nc2ccccc2/C1=C\c1c(C)[nH]c2ccccc12,39% (inactive)
19,CC(=O)C(C(=N)C#N)C(=O)Nc1ccccc1 (stereo not given),2% (inactive)
20,COc1ccc2nc3cc(Cl)ccc3c(NCCC[N+](C)(C)CCCCCCCCCC[N+](C)(C)CCCNc3c4ccc(Cl)cc4nc4ccc(OC)cc34)c2c1,22% (inactive)

row,Structure (SMILES),growth inhibition
1,Oc1cc(Cl)cc2c1-c1ccc(Cl)cc1C2O (stereo not given),6% (inactive)
2,CC1(C)OC(=O)C(=NNc2ccccc2[N+](=O)[O-])C(=O)O1,2% (inactive)
3,Clc1ccc(OCC2CO2)c(Cl)c1 (stereo not given),-17% (inactive)
4,O=c1ccc([N+](=O)[O-])c[nH]1.[Ag],99% (active)
5,O=C1CSC(c2c[nH]c3ccccc23)N1c1cccc(Cl)c1 (stereo not given),8% (inactive)
6,Fc1cccc(NC(=S)SCc2ccco2)c1,-1% (inactive)
7,S=c1[nH]nc(SCc2ccc(Cl)c(Cl)c2)c2[nH]cnc12,-11% (inactive)
8,Cc1c(Cl)cccc1NC(=O)/C(Cl)=C(\Cl)C(=O)O,-1% (inactive)
9,Nc1ccc2ccc3cccc4ccc1c2c34,-37% (inactive)
10,O=C(C(/C=N/C(=S)NCc1ccccc1)=C(/O)c1ccccc1)c1ccccc1,-1% (inactive)
11,C/C(=N\NC(=S)Nc1ccc(Cl)cc1)c1nc2ncccc2[nH]1,-6% (inactive)
12,O=C(/C=C\c1ccc(Cl)c(Cl)c1)c1cccs1,-2% (inactive)
13,CC12CC(O)C3C(CCC4CCCCC43C)C1CC/C2=N/O (stereo not given),45% (inactive)
14,CCCn1cc2c(SC)nc(SC)nc2n1,0% (inactive)
15,Cc1ccc(C2(O)c3ccccc3-c3ccccc32)cc1,8% (inactive)
16,C=CCc1ccc2c(C)cc[n+](C)c2c1O,19% (inactive)
17,COC(=O)c1nc(NC#N)[nH]c(=O)c1CCCCCc1cnc(NC#N)nc1,-2% (inactive)
18,Cc1c2cnccc2c(C)c2c1c1ccccc1n2CCOC(=O)c1ccccc1,-4% (inactive)
19,C/C(=N/O)c1ccc2c(c1)C(C)c1ccccc1-2 (stereo not given),-53% (inactive)
20,Oc1ccc2ccccc2c1I,42% (inactive)

# Same assay, conditions: S. cerevisiae mec2-1 strain, at 50.0 µM (retest, dose inferred, filed as 5.0), stronger effect = higher value
row,Structure (SMILES),growth inhibition
1,C=CC(=O)N1C/C(=C\c2ccc(F)cc2)C(=O)/C(=C/c2ccc(F)cc2)C1,77% (active)
2,CCOc1ccc2c(c1)n([O-])c1ccccc1[n+]2=O,99% (active)
3,O=C(/C(Cl)=N/O)c1ccccc1,100% (active)
4,O=C(NC1CCN(Cc2ccccc2)CC1)c1ccc(I)cc1,62% (inactive)
5,O=C1c2ccccc2CCC1C(O)(C(F)(F)F)C(F)(F)F (stereo not given),7% (inactive)
6,O=C(C(=O)n1ncc(Cl)c(Cl)c1=O)n1ncc(Cl)c(Cl)c1=O,10% (inactive)
7,OC1OCC(OCc2ccccc2)C(OCc2ccccc2)C1OCc1ccccc1 (stereo not given),59% (inactive)
8,CN1CCC(OC(=O)c2ccc3ncccc3c2)CC1,4% (inactive)
9,CCC(c1ccc(O)cc1)C(CC)c1ccc(OCC(N)=O)cc1 (stereo not given),-10% (inactive)
10,CCCCCCCC(=O)O[C@H]1[C@H]2[C@@H](CC1(C)C)C(=O)[C@]13O[C@H]1C(=O)[C@]1(CO1)[C@]23C,98% (active)
11,CN1CCCN(C)C1c1cc([N+](=O)[O-])ccc1O,92% (active)
12,CCOC(=O)C[n+]1c(C)sc2ccccc21,28% (inactive)
13,O=C(O)C(CCc1cccc2ccccc12)c1ccccc1 (stereo not given),95% (active)
14,O=C1C(Cl)=C(Cl)C(=O)C2CC=CCC12 (stereo not given),99% (active)
15,Nc1n[nH]c(=O)c2cccnc12,-12% (inactive)
16,OC(CBr)c1cc(-c2ccccc2)nc2ccccc12 (stereo not given),96% (active)
17,O=C(O)CCCc1ccc2c(c1)CC1(C2)Cc2ccc(CCCC(=O)O)cc2C1,33% (inactive)
18,CC1=Nc2ccccc2/C1=C\c1c(C)[nH]c2ccccc12,98% (active)
19,CC(=O)C(C(=N)C#N)C(=O)Nc1ccccc1 (stereo not given),-12% (inactive)
20,COc1ccc2nc3cc(Cl)ccc3c(NCCC[N+](C)(C)CCCCCCCCCC[N+](C)(C)CCCNc3c4ccc(Cl)cc4nc4ccc(OC)cc34)c2c1,98% (active)

row,Structure (SMILES),growth inhibition
1,Oc1cc(Cl)cc2c1-c1ccc(Cl)cc1C2O (stereo not given),98% (active)
2,CC1(C)OC(=O)C(=NNc2ccccc2[N+](=O)[O-])C(=O)O1,19% (inactive)
3,Clc1ccc(OCC2CO2)c(Cl)c1 (stereo not given),40% (inactive)
4,O=c1ccc([N+](=O)[O-])c[nH]1.[Ag],99% (active)
5,O=C1CSC(c2c[nH]c3ccccc23)N1c1cccc(Cl)c1 (stereo not given),97% (active)
6,Fc1cccc(NC(=S)SCc2ccco2)c1,93% (active)
7,S=c1[nH]nc(SCc2ccc(Cl)c(Cl)c2)c2[nH]cnc12,-2% (inactive)
8,Cc1c(Cl)cccc1NC(=O)/C(Cl)=C(\Cl)C(=O)O,41% (inactive)
9,Nc1ccc2ccc3cccc4ccc1c2c34,98% (active)
10,O=C(C(/C=N/C(=S)NCc1ccccc1)=C(/O)c1ccccc1)c1ccccc1,69% (inactive)
11,C/C(=N\NC(=S)Nc1ccc(Cl)cc1)c1nc2ncccc2[nH]1,98% (active)
12,O=C(/C=C\c1ccc(Cl)c(Cl)c1)c1cccs1,4% (inactive)
13,CC12CC(O)C3C(CCC4CCCCC43C)C1CC/C2=N/O (stereo not given),7% (inactive)
14,CCCn1cc2c(SC)nc(SC)nc2n1,46% (inactive)
15,Cc1ccc(C2(O)c3ccccc3-c3ccccc32)cc1,100% (active)
16,C=CCc1ccc2c(C)cc[n+](C)c2c1O,99% (active)
17,COC(=O)c1nc(NC#N)[nH]c(=O)c1CCCCCc1cnc(NC#N)nc1,-2% (inactive)
18,Cc1c2cnccc2c(C)c2c1c1ccccc1n2CCOC(=O)c1ccccc1,78% (active)
19,C/C(=N/O)c1ccc2c(c1)C(C)c1ccccc1-2 (stereo not given),-54% (inactive)
20,Oc1ccc2ccccc2c1I,75% (active)
